The whole screen tested about 220,000 compounds, of which about 130 (0.059%) were called active. The sample as a whole holds a higher share of actives than the screen did. A number with no mark means an inactive call. No stated cut-off is given here; in the data, active means inhibition above about 25%; inactive means the rest.

In the experiment the target is Furin (Homo sapiens) (UniProt P09958). Kind of experiment: furin protease activity blockers – biochemical, fluorescence intensity, primary screen (AID 463115). The following applies: purified furin, fluorogenic substrate cleavage, stronger effect = higher value; at 30 µM unless noted.
Sequence of Furin (Homo sapiens) (P09958 108-714 limits assumed): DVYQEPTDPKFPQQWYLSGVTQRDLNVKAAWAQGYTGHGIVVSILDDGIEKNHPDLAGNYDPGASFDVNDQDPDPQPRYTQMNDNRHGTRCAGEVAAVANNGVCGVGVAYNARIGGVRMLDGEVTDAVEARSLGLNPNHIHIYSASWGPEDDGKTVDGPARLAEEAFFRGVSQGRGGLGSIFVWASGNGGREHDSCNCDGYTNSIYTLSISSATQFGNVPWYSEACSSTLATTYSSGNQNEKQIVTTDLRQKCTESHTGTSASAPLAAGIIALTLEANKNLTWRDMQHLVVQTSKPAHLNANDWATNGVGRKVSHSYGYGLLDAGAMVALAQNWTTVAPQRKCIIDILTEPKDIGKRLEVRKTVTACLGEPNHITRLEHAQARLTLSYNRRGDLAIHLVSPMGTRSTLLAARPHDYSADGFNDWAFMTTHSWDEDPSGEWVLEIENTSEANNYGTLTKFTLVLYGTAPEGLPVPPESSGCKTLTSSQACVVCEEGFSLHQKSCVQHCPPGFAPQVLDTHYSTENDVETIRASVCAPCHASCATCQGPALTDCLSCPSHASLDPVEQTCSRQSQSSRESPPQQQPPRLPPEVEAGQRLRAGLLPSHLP
As a reminder, the inhibition is the drop in the measured response relative to a control, in per cent. For the compound `CCn1c(=O)c([N+](=O)[O-])c(NCc2ccc3c(c2)OCO3)c2ccccc21`, the inhibition was -12.9%. Consider `C[n+]1ccc(/C=C/c2c[nH]c3ccccc23)cc1`, for which the inhibition is 3.06%. Regarding `CC(NC(=O)C(C)(C)C)C(c1cccs1)N1CCN(Cc2ccccc2)CC1` (stereo unspecified), the inhibition was -27.5%. On to `CC(=O)C1=C(C)NC(=O)NC1c1cc(Br)ccc1OCC#N` (stereo unspecified), for which the inhibition was -17.2% [at 20 µM].

With `Cc1ccc(N(Cc2cc3ccccc3[nH]c2=O)C(=O)c2cccs2)cc1`, the inhibition was -16%.

With `O=C(/C=C/c1ccc(Cl)cc1)Nc1ccc(Br)cn1`, the inhibition was -19.6%. `O=C(/C=C/NNC(=O)c1cccc(Br)c1)c1ccccc1`: the inhibition is 0.209% [at 20 µM]. On to `N#Cc1ccccc1NC(=O)COc1c(Br)cc(Br)c2cccnc12`, for which the inhibition was -14.7%. Turning to `C#CCO[C@@H]1C[C@H](n2cnc3c(=O)[nH]c(NC(=O)C(C)C)nc32)O[C@@H]1CO`, the inhibition is -9.33%. As for `CC1(C)CC(=O)C(N=Nc2ccc(S(=O)(=O)N3CCCCCC3)cc2)=C(O)C1`, the inhibition is -26.5%. For the compound `CSCC[C@H](NC(=O)OC(C)(C)C)C(=O)N/N=C/c1cc2ccc(C)cc2nc1Cl`, the inhibition is -14.1%. As to `O=C(NCc1ccco1)C(=O)c1cn(CC(=O)N2CCCCCC2)c2ccccc12`, the inhibition is -16.3%. As for `S=c1[nH]nc(NCCc2ccccc2)s1`, the inhibition was -19.4%. `O=C(O)CC/C(=N\NC(=O)c1ccc(F)cc1)c1ccc(Br)cc1`: the inhibition is -17.1%.

Regarding `Cc1ccc(/C=C/C(=O)O)cc1S(=O)(=O)N1CCC(Cc2ccccc2)CC1`, the inhibition was -29.9%. For the compound `COc1ccc(O)c(C=Nc2cc(C)on2)c1`, the inhibition was -25.7%.

With `Cc1nnsc1C(=O)N/N=C/c1cccc(C(F)(F)F)c1`, the inhibition was 0.985%.

In the case of `O=c1oc2ccccc2cc1-c1cn(-c2ccccc2)c(=S)[nH]1`, the inhibition is -34.3%.

Consider `CCCC1OC23CCCCC2C(C#N)(C#N)C1(C#N)C(=N)O3` (stereo unspecified), for which the inhibition is -12.5%. As to `Nc1c(NCCc2ccccc2)c2ccccc2oc1=O`, the inhibition is -0.514%.

As for `CCOn1c(=O)c(=O)n(O)c2ccccc21`, the inhibition is -4.13%. Take `O=C1CCCC(O)=C1C=NCCc1ccccc1`: the inhibition is -20.8%.

For `NNc1nc2c(Cl)cccc2s1`, the inhibition was -15.9%. Regarding `CCC1C=C(c2ccccc2)C=CN=C1N(CC)CC` (stereo unspecified), the inhibition is -18.4%.

Turning to `CCOC(=O)/C(C#N)=C\c1c(C)cc(C)c(COC(C)=O)c1C`, the inhibition is -3.87% [at 20 µM].

As to `CCCC(=O)NC(C)C(c1cccs1)N1CCN(c2ccccc2)CC1` (stereo unspecified), the inhibition is 25.4% [at 20 µM] (active). Regarding `COc1cc(C)c(S(=O)(=O)N2CCOCC2)c(C)c1C`, the inhibition is -15.3%.

In the case of `Oc1ccccc1N1CCN(C(=S)NCc2ccccc2)CC1`, the inhibition is -19.1%. In the case of `Cn1c(CCCOc2ccc(Cl)cc2Cl)n[nH]c1=S` it was -27%; in that of `Cc1oc(-c2ccccc2Cl)[n+]([O-])c1C`, -9.84% [at 20 µM]. Consider `C=Cn1c(C(=O)O)ccc1-c1ccc(OC)cc1`, for which the inhibition is -9.46%. In the case of `CC1CN(S(=O)(=O)c2ccc(C(=O)NN3CCN(C)CC3)cc2)CC(C)O1` (stereo unspecified) it was -23.8%; in that of `CC(Sc1nnc(Cc2ccc([N+](=O)[O-])cc2)o1)C(N)=O` (stereo unspecified), -20.4% [at 20 µM]; in that of `COc1cccc(/C=N/NC(=O)CNC(=O)c2ccc(S(=O)(=O)N3CCOCC3)cc2)c1OC`, -9.37%.

For the compound `CSc1ccc(C#N)cc1NC(=O)c1ccc(Cl)cc1`, the inhibition was -25.3% [at 20 µM]. Consider `CSc1nc(C)nc(C2CC2)c1C#N`, for which the inhibition is -16.6%. As for `Clc1ccc(C[n+]2cc(-c3ccccc3)n3c2CCC3)cc1`, the figure is -20.2%. As to `COc1ccccc1N1CCN(/N=C\C(Br)=C\c2ccccc2)CC1`, the inhibition is -19%. Regarding `COC(=O)/C=C/C(=O)NCc1ccco1`, the inhibition was -23.2% [at 20 µM]. Consider `CCc1cc(C(=O)OC)c(NC(=O)CC2Sc3ccc(C(F)(F)F)cc3NC2=O)s1` (stereo unspecified), for which the inhibition was -18.6%. Turning to `CC1(C)CC(=O)C(CC(=O)N2CCC(Cc3ccccc3)CC2)C(=O)C1`, the inhibition was -13%. As for `Clc1ccc(-c2nnc(-c3ccccc3)nc2N2CCSCC2)cc1`, the inhibition was -4.61% [at 20 µM].

Regarding `COC(=O)c1sc(NC(=S)NC(=O)c2ccc(C)cc2)nc1C`, the inhibition is -11.8%.

Turning to `COc1cc(OC)c(C(=O)OC(C)C(=O)Nc2cc(C(F)(F)F)ccc2Cl)cc1OC` (stereo unspecified), the inhibition was -12.3%. As for `COc1ccc(C2=NOC3(CC(=O)N(c4ccc(Cl)cc4)C3=O)C2)c(OC)c1` (stereo unspecified), the figure is -21.1% [at 20 µM]; as for `COc1ccc(/C=C/C(=O)c2ccc(NS(=O)(=O)c3ccc(C)cc3)cc2)cc1O`, -7.18%; as for `Cc1ccc(C2(C(F)(F)F)N=C3Sc4cc(C)cc(C)c4N3C(=O)N2)cc1` (stereo unspecified), -11.5% [at 20 µM]. Regarding `CCOC(=O)CCCNC(=O)COC(=O)c1cc(Br)c(Br)s1`, the inhibition is -22.9%. For `O=C1CC(Cc2ccc(Cl)cc2)C(=O)N1c1cc(Cl)ccn1` (stereo unspecified), the inhibition is 7.89%. For the compound `O=C(NNc1cc(Cl)ccc1Cl)c1cccnc1Cl`, the inhibition was -21.6%. In the case of `CSc1nnc(SCc2nc3sc(C(=O)O)c(C)c3c(=O)[nH]2)s1` it was -6.65%; in that of `CN(C)/N=C/c1cn(-c2ccccc2)nc1-c1cccnc1`, 1.34%. In the case of `O=S(=O)(c1ccc(F)cc1)N1CCN(Cc2ccccc2C(F)(F)F)CC1` it was -12.9%; in that of `CNC(=S)N/N=C/c1cn(Cc2ccc(C)cc2)c2ccccc12`, -4.13%. Regarding `COC(=O)c1ccc(C(=O)OC)c(NC(=S)N2CCN(c3ccc(F)cc3)CC2)c1`, the inhibition is -22.8%. As to `Cc1cc2nc(-c3ccc(NC(=O)c4cccnc4)cc3)oc2cc1C`, the inhibition is -16%. In the case of `CC1=C(C)CC(C(=O)NC(C)CCc2ccccc2)C(C(=O)O)C1` (stereo unspecified) it was -15%; in that of `Cc1cc(Nc2ccc(N3CCOCC3)cc2)c2cccc(C)c2n1`, 3.96%; in that of `Cc1ccc(-n2c(SCC(=O)N/N=C/C=C/c3ccccc3[N+](=O)[O-])nc3ccccc3c2=O)cc1`, -14.5%. For the compound `CC12CN3CCN(CC(C3)/C1=N\NC(=O)c1ccccc1N)C2`, the inhibition was -14.7%. As for `CCN(C(=O)CSc1nnc2ccccn12)C1CCS(=O)(=O)C1` (stereo unspecified), the figure is -27.8%; as for `COc1ccc(CCNc2cc(C)nc3c(-c4ccc(Cl)cc4)c(C)nn23)cc1OC`, 9.61%. For the compound `CCC(C)(C)NC(=O)CN(C(=O)C(=O)Nc1ccc2c(c1)OCCO2)C(C)(C)CC`, the inhibition was -14.5%. With `Cc1c(Br)cc(C(=O)N2CCCCCC2)c(C)c1C`, the inhibition is -19.1% [at 20 µM]. For `S=C(NN=C1CCN(Cc2ccccc2)CC1)NC1CCCCC1`, the inhibition was -25.8%.

`NC(N)=Nc1nc2ccc(Br)cc2c(=O)[nH]1`: the inhibition was -13.8%.

As for `C=CCOC(=O)C1=C(C)NC(C)=C(C(=O)OCC=C)C1c1cccs1`, the inhibition is -8.1% [at 20 µM]. `Cc1ccc(-n2nc3cc(Cl)c(NC(=O)c4ccco4)cc3n2)cc1`: the inhibition was -6.45% [at 20 µM]. In the case of `O=C(NC1CCN(Cc2ccccc2)CC1)c1cc(Br)c(Br)[nH]1` it was -27.8%.

Consider `CC1=C[C@H]2Cc3cc(C)cc(C)c3S(=O)(=O)[C@@H]2C=C1`, for which the inhibition is -14.9%. As to `Cc1cc(NC(=O)CSc2nc3ccccc3n2CC(C)C)no1`, the inhibition was -16.9%. Regarding `CCN=C1S/C(=C\c2cc(Br)ccc2OCC(=O)OCC)C(=O)N1CC`, the inhibition was -4.2%. `NS(=O)(=O)c1ccc(NC(=O)COC(=O)c2ccco2)cc1`: the inhibition is -19.1%. In the case of `Cc1cc(N=CC2=C(O)CCCC2=O)no1`, the inhibition was 42.3% (active).

Regarding `CC(C)NC(=O)C(=O)N/N=C/c1ccco1`, the inhibition was -9.76% [at 20 µM].

Turning to `C=C(C)C(=O)O[C@H]1C/C(C)=C\C(=O)/C=C(\C)[C@H](O)[C@@H]2OC(=O)C(=C)[C@@H]21`, the inhibition was -5.36%.

As for `O=C(Nc1ccccc1C(=O)N1CCOCC1)c1ccc(Cl)cc1`, the inhibition is -16.3%.

On to `Cc1nc(CNS(=O)(=O)c2cc([N+](=O)[O-])ccc2C)cs1`, for which the inhibition is 10.1%. On to `CCCN(CCC)CC(O)COc1ccccc1C(=O)Nc1ccccc1` (stereo unspecified), for which the inhibition is -22.6%. Turning to `Cc1ccc(NC(=O)C(=O)NCc2ccco2)c(C)c1`, the inhibition is -25.7%.

`O=C(CNC(=O)COc1ccccc1)NCCc1ccccn1`: the inhibition is -14%. Turning to `O=C1CCCc2nn(-c3ccccc3)nc21`, the inhibition was -13.3% [at 20 µM]. Turning to `CC(C)(C)NC(=O)/C(=C/c1cccnc1)NC(=O)c1ccco1`, the inhibition is -17%. Regarding `CCN(CC)c1ccc(NC(=O)C2CCC(CNc3c(N4CCCC4)c(=O)c3=O)CC2)c(C)c1` (stereo unspecified), the inhibition is -28.8%. `COC(=O)C1=C(N)Oc2c(oc(CO)cc2=O)C1c1c(F)cccc1Cl` (stereo unspecified): the inhibition was -27.8%. As for `Cc1nnc(SCC(=O)NC2CCCC2)s1`, the figure is -7.06% [at 20 µM]. In the case of `CCOc1ccc(Oc2nc(C)cc(OC)n2)nn1`, the inhibition was -13.8%. Turning to `CCOCN(C(=O)Cn1c(C(C)O)nc2ccccc21)c1c(C)cccc1CC` (stereo unspecified), the inhibition is -22.3% [at 20 µM]. `CSc1ccc(C(=O)C2CCCN(C(=O)c3ccc(C)nc3)C2)cc1` (stereo unspecified): the inhibition is -11.4%.

Regarding `CCOc1ncccc1C(=O)OCC(=O)NC1CC1`, the inhibition is -17.7%. As for `O=C(Nc1nccs1)C1CCN(S(=O)(=O)c2ccc(Cl)c(C(F)(F)F)c2)CC1`, the inhibition is -14.1% [at 20 µM].
